# Data published in PubChem BioAssay.
# Calls of active or inactive are those of the source. Unless noted, how the calls were made is not given here.
# Legend:
# [1] = HepG2 liver cancer cell viability effects, profiling panel, resazurin fluorescence, 24 h, PK04 Diversity Set (AID 1172); details: higher = more signal
# [2] = basal S. cerevisiae growth modulation, no modifier, primary screen, OD600, strain BY4716, 24 h, basal condition (AID 1173); details: OD600, 24 h, higher = more signal, called active from +8 up or from −8 down
# [3] = MM1S myeloma cell viability, profiling panel, resazurin fluorescence, basal, 24 h, PK04 Diversity Set (AID 1174); details: higher = more signal, called active from +8 up or from −8 down;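 further: MM1S multiple myeloma cell line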
# [4] = biological target: Dihydroorotate dehydrogenase (quinone), mitochondrial (Plasmodium falciparum (isolate 3D7)) (UniProt Q08210); experiment: PfDHODH enzyme inhibitors, primary screen, biochemical, C-terminal His tag, absorbance 600 nm (AID 1175); details: DCIP absorbance 600 nm, higher = more signal, called active from +8 up or from −8 down;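 further: recombinant parasite enzyme with a five histidine tag at its C terminus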
# Chain of Dihydroorotate dehydrogenase (quinone), mitochondrial (Plasmodium falciparum (isolate 3D7)) (Q08210 whole entry, looked up): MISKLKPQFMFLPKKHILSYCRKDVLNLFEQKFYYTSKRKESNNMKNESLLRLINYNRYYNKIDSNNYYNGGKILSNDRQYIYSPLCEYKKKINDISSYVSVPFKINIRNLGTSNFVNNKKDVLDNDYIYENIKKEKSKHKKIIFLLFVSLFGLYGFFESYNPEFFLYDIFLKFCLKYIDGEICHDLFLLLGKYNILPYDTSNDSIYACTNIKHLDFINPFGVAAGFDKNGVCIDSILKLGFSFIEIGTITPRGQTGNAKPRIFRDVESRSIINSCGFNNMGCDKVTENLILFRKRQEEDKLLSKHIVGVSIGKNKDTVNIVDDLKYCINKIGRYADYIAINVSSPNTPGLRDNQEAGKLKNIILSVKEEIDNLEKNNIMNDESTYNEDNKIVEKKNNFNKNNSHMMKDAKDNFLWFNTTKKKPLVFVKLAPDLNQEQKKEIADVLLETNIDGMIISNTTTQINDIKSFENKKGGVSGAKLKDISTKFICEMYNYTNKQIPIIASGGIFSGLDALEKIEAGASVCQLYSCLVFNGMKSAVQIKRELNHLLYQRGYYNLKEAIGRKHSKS
# [5] = P. aeruginosa biofilm formation inhibitors, primary screen, strain PAO1, LB-PBS medium, absorbance 600 nm (AID 1176); details: P. aeruginosa PAO1 growth/biofilm, A600, 12 h; higher = more signal
# [6] = S. cerevisiae RM11-1a growth modifiers, primary screen, strain RM11-1a, OD600, basal, 24 h (AID 1177); details: OD600, 24 h, higher = more signal, called active from +8 up or from −8 down;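 further: cultures grown under basal conditions with no added stressor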
# [7] = E. coli acrAB mutant growth effects, primary screen, E. coli filamentation inducers, strain DRC39, OD650, 24 h (AID 1178); details: higher = more signal, called active from +8 up or from −8 down;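 further: growth measured as culture turbidity by optical density at 650 nm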
# [8] = E. coli acrAB mutant growth effects, primary screen, E. coli filamentation inducers, strain DRC39, OD650, 48 h (AID 1179);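 further: screen aims at cell division blockers that make cells filament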; details: E. coli DRC39 delta-acrAB growth, higher = more signal, called active from +8 up or from −8 down
# [9] = RPMI8226 myeloma cell viability, profiling panel, resazurin fluorescence, basal, 24 h, PK04 Diversity Set (AID 1180); details: higher = more signal;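 further: RPMI8826 multiple myeloma cell line at 5000 cells per well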
# [10] = biological target: E3 ubiquitin-protein ligase XIAP (Homo sapiens) (UniProt P98170); experiment: XIAP binders, primary screen, biophysical, small-molecule microarray, fluorescence 635 nm (AID 1181); details: small-molecule microarray binding, higher = more signal;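 further: score merges 667 nm emission and signal to noise over triplicate slides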
# Chain of E3 ubiquitin-protein ligase XIAP (Homo sapiens) (P98170 whole entry, looked up): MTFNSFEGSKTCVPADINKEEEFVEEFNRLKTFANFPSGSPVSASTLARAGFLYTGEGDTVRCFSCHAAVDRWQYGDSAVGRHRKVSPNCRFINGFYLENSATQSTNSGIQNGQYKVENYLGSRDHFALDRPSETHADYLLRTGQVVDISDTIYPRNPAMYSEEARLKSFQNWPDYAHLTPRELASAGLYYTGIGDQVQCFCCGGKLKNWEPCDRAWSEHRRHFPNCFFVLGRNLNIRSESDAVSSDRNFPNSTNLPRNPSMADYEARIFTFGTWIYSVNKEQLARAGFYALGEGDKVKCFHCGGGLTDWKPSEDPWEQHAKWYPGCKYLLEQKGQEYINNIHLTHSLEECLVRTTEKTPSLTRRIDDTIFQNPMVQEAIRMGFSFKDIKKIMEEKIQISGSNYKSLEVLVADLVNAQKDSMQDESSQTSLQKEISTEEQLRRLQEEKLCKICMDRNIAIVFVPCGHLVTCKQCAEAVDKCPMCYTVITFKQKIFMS
# [11] = tested on: XIP peptide (Xip251-270) binding; experiment: small-molecule binders of XIP peptide, primary screen, biochemical, small-molecule microarray, fluorescence 635/667 nm, 0.1 µg/mL protein (AID 1182); details: fluorescent protein binding, 635 nm, higher = more signal, called active from +8 up or from −8 down
# XIP peptide (Xip251-270) = experiment: small-molecule binders of XIP peptide, primary screen, biochemical, small-molecule microarray, fluorescence 635/667 nm, 0.5 µg/mL protein (AID 1183); details: small-molecule microarray binding, fluorescence 635 nm; higher = more signal
# [12] = Plasmodium falciparum growth inhibition, primary screen, strain 3D7, DAPI fluorescence, 100 nL (AID 1184);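 further: parasites grown inside human red blood cells in medium with human serum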; details: P. falciparum 3D7 growth, 3 d, higher = more signal
# [13] = biological target: Homeobox protein Hox-A13 (Mus musculus) (UniProt Q62424); experiment: inhibitors of HoxA13-DNA binding, primary screen, biochemical, fluorescence polarization, labeled oligonucleotide (AID 1185); details: 15 min, higher = more signal, called active from +8 up or from −8 down
# Chain of Homeobox protein Hox-A13 (Mus musculus) (Q62424 whole entry, looked up): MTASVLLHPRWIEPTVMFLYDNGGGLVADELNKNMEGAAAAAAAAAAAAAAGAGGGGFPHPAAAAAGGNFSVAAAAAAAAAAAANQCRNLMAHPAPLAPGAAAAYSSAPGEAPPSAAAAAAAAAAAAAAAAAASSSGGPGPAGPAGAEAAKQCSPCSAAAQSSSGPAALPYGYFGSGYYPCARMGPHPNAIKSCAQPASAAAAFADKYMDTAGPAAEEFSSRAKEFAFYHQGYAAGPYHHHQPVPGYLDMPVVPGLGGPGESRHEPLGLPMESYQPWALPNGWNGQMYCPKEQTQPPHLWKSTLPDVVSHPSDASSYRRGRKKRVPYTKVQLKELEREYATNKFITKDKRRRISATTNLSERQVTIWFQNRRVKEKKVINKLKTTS
# [14] = inhibitors of hydroxyurea-induced Chk1 phosphorylation, primary screen, imaging, HeLa, phospho-Chk1 antibody, percent positive cells (AID 1186); details: hydroxyurea-induced phospho-Chk1 immunofluorescence imaging, higher = more signal
# [15] = inhibitors of hydroxyurea-induced Chk1 phosphorylation, primary screen, imaging, HeLa, phospho-Chk1 nuclear intensity (AID 1187); details: hydroxyurea-induced phospho-Chk1 immunofluorescence imaging, higher = more signal
SMILES,z-score [1],z-score [2],z-score [3],composite z-score [4],z-score [5],z-score [6],z-score [7],z-score [8],z-score [9],composite z-score [10],composite z-score [11],composite z-score (XIP peptide (Xip251-270)),z-score [12],z-score [13],z-score [14],z-score [15]
CN(C)CCCN1C(=O)[C@@]2(c3ccc([N+](=O)[O-])cc3)CC(=O)N(C3CCCCC3)[C@@H]2c2ccc(CO)cc21,1.57,-1.28 (inactive),1.11 (inactive),-3.88 (inactive),-0.6 (inactive),-1.45 (inactive),0.244 (inactive),0.876 (inactive),1.12,-0.0374,-0.157 (inactive),-0.0092,0.615,-0.595 (inactive),-0.659 (inactive),-0.648 (inactive)
COc1cc(NN2C(C(O)c3ccccc3)C=CC3C(=O)N(c4ccccc4)C(=O)C32)cc(OC)c1OC (centres undefined),-1.04,0.887 (inactive),-0.417 (inactive),-1.37 (inactive),-0.0751 (inactive),0.0729 (inactive),0.32 (inactive),0.8 (inactive),-0.827,0.219,0.396 (inactive),0.774,-0.634,-4.58 (inactive),0.124 (inactive),-0.0995 (inactive)
C=CC[C@@]1(C(=O)OC)N=C(c2ccc(OCCCO)cc2)O[C@@H]1c1ccccc1CN=[N+]=[N-],1.09,-12.3 (active),-1.72 (inactive),-0.509 (inactive),-0.347 (inactive),-0.712 (inactive),0.419 (inactive),0.967 (inactive),-0.494,-0.0868,2.46 (inactive),0.611,-2.39,-3.73 (inactive),-1.07 (inactive),-1.45 (inactive)
C=CC[C@]1(C(=O)O)N=C(c2ccc(OCCCO)cc2)O[C@H]1c1ccccc1CN=[N+]=[N-],0.13,-0.518 (inactive),-2.6 (inactive),0.381 (inactive),-0.555 (inactive),0.363 (inactive),0.104 (inactive),0.619 (inactive),-0.728,0.117,1 (inactive),-0.76,0.797,-5.35 (inactive),0.341 (inactive),-0.0268 (inactive)
CCN(CC)c1ccc(N2CC=CC34O[C@@H]5/C=C\CCCOC(=O)C5[C@H]3C(=O)N(CCCO)[C@@H]4C2=O)cc1 (some centres undefined),0.434,0.993 (inactive),0.481 (inactive),-0.423 (inactive),0.053 (inactive),-0.767 (inactive),-0.438 (inactive),-0.322 (inactive),0.566,0.559,0.828 (inactive),0.828,0.404,-6.09 (inactive),-0.343 (inactive),0.121 (inactive)
C=C(CCCC)C(=O)CC[C@H](OC(=O)c1ccccc1-c1ccccc1C(=O)O)c1ccc(CO)o1,0.985,0.671 (inactive),0.319 (inactive),-0.72 (inactive),0.497 (inactive),0.996 (inactive),-0.154 (inactive),0.16 (inactive),0.64,-0.154,0.556 (inactive),0.582,-0.714,-6.05 (inactive),-0.131 (inactive),-0.23 (inactive)
COCCCNC(=O)[C@]1(Cc2ccccc2N=[N+]=[N-])N=C(c2ccc(OCCCO)cc2)O[C@@H]1c1ccccc1CN=[N+]=[N-],-0.412,0.0634 (inactive),-2.16 (inactive),0.0785 (inactive),1.83 (inactive),-0.22 (inactive),2.79 (inactive),0.499 (inactive),-2.01,0.283,0.0423 (inactive),0.758,-2.21,-0.242 (inactive),-0.659 (inactive),-0.443 (inactive)
CC(C)(C)OC(=O)CC[C@@]1(C(=O)NCC(O)CO)N=C(c2ccc(OCCCO)cc2)O[C@@H]1c1ccccc1 (some centres undefined),0.38,-0.205 (inactive),-0.542 (inactive),-0.73 (inactive),0.671 (inactive),0.0191 (inactive),-0.529 (inactive),0.108 (inactive),-0.397,0.0785,0.826 (inactive),0.942,0.649,-4.48 (inactive),0.184 (inactive),-0.14 (inactive)
O=C1O[C@@H](c2ccccc2)[C@@H](c2ccccc2)N2[C@@H](c3ccc(O)cc3)[C@]3(C(=O)Nc4ccc(C#CCCO)cc43)[C@@H](C(=O)N3CCCCCCC3)[C@H]12,-0.348,0.176 (inactive),-0.161 (inactive),1.29 (inactive),1.01 (inactive),0.524 (inactive),0.0109 (inactive),-0.787 (inactive),-0.53,0.567,0.868 (inactive),0.876,-1.1,1.7 (inactive),-0.149 (inactive),-0.56 (inactive)
COCCOC(=O)N1C(=O)[C@@]2(c3cc(C#Cc4ccc(OC)cc4)ccc31)[C@H](c1ccc(OCCO)cc1)N1[C@H](c3ccccc3)[C@H](c3ccccc3)OC(=O)[C@H]1[C@@H]2C(=O)N1CCc2cc(OC)c(OC)cc2C1,1.04,2.62 (inactive),1.02 (inactive),-0.0321 (inactive),3.34 (inactive),3.55 (inactive),-0.148 (inactive),0.0574 (inactive),0.928,-0.0476,0.179 (inactive),0.592,-1.85,3.38 (inactive),-0.329 (inactive),-0.456 (inactive)
COCCOC(=O)N1C(=O)[C@@]2(c3cc(C#CC4(O)CCCCCC4)ccc31)[C@H](c1ccc(O)cc1)N1[C@H](c3ccccc3)[C@H](c3ccccc3)OC(=O)[C@H]1[C@@H]2C(=O)N1CCc2cc(OC)c(OC)cc2C1,2.14,-0.169 (inactive),0.493 (inactive),-0.102 (inactive),-0.0242 (inactive),-0.592 (inactive),0.351 (inactive),-0.8 (inactive),0.0494,-0.313,-0.455 (inactive),0.839,0.0635,-0.954 (inactive),-0.404 (inactive),-0.466 (inactive)
O=C(NCC(O)CO)[C@@]1(Cc2ccccc2)COC(c2ccc(OCCCO)cc2)=N1 (some centres undefined),0.55,-0.339 (inactive),-0.322 (inactive),-0.815 (inactive),0.385 (inactive),0.0962 (inactive),0.187 (inactive),0.276 (inactive),0.0244,-0.135,-0.0623 (inactive),0.464,0.945,-5.97 (inactive),-0.036 (inactive),0.238 (inactive)
CCCC[C@H]1OB(O)C[C@H]2C1=C(C)Cn1c(=O)n(-c3ccccc3)c(=O)n12,0.916,0.422 (inactive),-0.441 (inactive),-0.0299 (inactive),-0.638 (inactive),0.218 (inactive),-0.13 (inactive),-0.605 (inactive),0.191,-0.0599,-0.0734 (inactive),0.116,-2.15,-0.581 (inactive),-0.705 (inactive),-0.679 (inactive)
CN(C)CCCCCCNC(=O)[C@@H]1C[C@@H]2C(=O)N[C@@H](Cc3ccccc3)C(=O)N2[C@@H]1c1cccc(OCCO)c1,-0.272,-0.117 (inactive),-0.826 (inactive),-0.562 (inactive),-0.695 (inactive),-0.704 (inactive),0.25 (inactive),0.0332 (inactive),-0.592,0.564,2.15 (inactive),0.809,0.526,-4.13 (inactive),0.0258 (inactive),-0.024 (inactive)
Cc1ccc(F)cc1S(=O)(=O)N[C@@H]1CCN(Cc2ccc(C(F)(F)F)cc2)C1,-0.29,-10.8 (active),-0.529 (inactive),-0.315 (inactive),-0.553 (inactive),0.338 (inactive),0.0136 (inactive),-1.2 (inactive),-0.979,-0.177,0.0254 (inactive),-0.496,-0.433,-5.99 (inactive),-0.619 (inactive),-0.441 (inactive)
CCCNC(=O)[C@@]1(C)c2ccccc2C(=O)N(Cc2cc(C(F)(F)F)cc(C(F)(F)F)c2)[C@H]1c1ccc(CO)cc1,0.597,-0.991 (inactive),0.526 (inactive),-0.241 (inactive),0.882 (inactive),-0.563 (inactive),0.0099 (inactive),-0.161 (inactive),0.73,-0.212,0.977 (inactive),0.665,-1.63,-4.26 (inactive),-0.0596 (inactive),-0.0865 (inactive)
O=C1C2C=CC(C(O)c3ccccn3)N(Nc3ccccc3F)C2C(=O)N1c1ccccc1 (centres undefined),0.248,-0.166 (inactive),-0.497 (inactive),0.761 (inactive),0.378 (inactive),-0.0396 (inactive),-0.628 (inactive),0.292 (inactive),-0.0768,0.0521,-0.035 (inactive),0.796,-0.0664,-2.54 (inactive),-0.0045 (inactive),-0.176 (inactive)
CC(C)(C)OC(=O)CC[C@@]1(C(N)=O)N=C(c2ccc(OCCCO)cc2)O[C@@H]1c1ccccc1N=[N+]=[N-],0.55,-0.231 (inactive),-0.134 (inactive),0.974 (inactive),-0.18 (inactive),0.045 (inactive),0.397 (inactive),0.529 (inactive),0.288,0.0908,0.0344 (inactive),0.839,-0.338,-6.23 (inactive),-0.244 (inactive),-0.0977 (inactive)
NC(=O)[C@@]1(CCS(=O)(=O)c2ccccc2)N=C(c2ccc(OCCCO)cc2)O[C@H]1c1ccccc1,-0.0687,-1.38 (inactive),0.837 (inactive),-0.319 (inactive),-0.73 (inactive),-0.832 (inactive),0.818 (inactive),0.565 (inactive),0.429,0.0097,1.11 (inactive),0.863,-1.9,-6.86 (inactive),0.0218 (inactive),0.56 (inactive)
